Test results from PubChem BioAssay (NCI).
This is part of a sample that, as a whole, favours compounds with a hit. Of some 83,000 tested, about 20% had one in any assay.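 Treatment: one concentration, 48 hours, 96-well format. Scoring: percent growth, with anything below 10 considered active.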 Values without a mark were called inactive. The source made the active and inactive calls.

These compounds were tested on OVCAR-8 ovarian (assay: NCI-60 one-dose screen, 48 h (100 = growth as untreated, 0 = no growth, -100 = all killed)). Settings: 10 µM unless noted.

Row | SMILES | growth
1 | Cc1cc2c3ccccc3ccc2[n+]2ccccc12 | -28.5% (active)
2 | CC1=CC(C)(C)Nc2ccc(Cc3ccc4c(c3)C(C)=CC(C)(C)N4)cc21 | 96.9%
3 | Cc1ccc(C(SCC(N)C(=O)O)(c2ccccc2)c2ccc(C)cc2)cc1 (stereo not drawn) | -32.5% (active)
4 | CCCc1cc(=O)n2c(C(=O)Nc3cccc(C(=O)OCC)c3)c(C(=O)Nc3ccc(F)cc3)sc2n1 | -19.2% [30 µM] (active)
5 | OC(COc1cccc2ccccc12)CN1CCN(c2ccccc2Cl)CC1 (stereo not drawn) | 98.4%
6 | CN(C)C(=S)N=Nc1c(O)[nH]c2ccccc12 | -24.1% (active)
7 | Cc1cn2c(/C=C3/C(=O)Nc4c3ccc3ccccc43)c(C(F)(F)F)nc2s1 | 27.7%
8 | COc1ccc(C(=S)N2CCN(c3cccc(Cl)c3)CC2)cc1 | 100%
9 | CN1CCN=C1c1ccc(NC(=O)c2ccc(C(=O)Nc3ccc(C4=NCCN4C)cc3)cc2)cc1 | 85.7%
10 | CC(C)(C)N1CCC1CN (stereo not drawn) | 97.5%

The compounds below were run on OVCAR-5 ovarian in the same assay as above. Settings: 10 µM unless noted.

Row | SMILES | growth
11 | Cn1cc(C(=O)c2nc(-c3c[nH]c4ccc(F)cc34)no2)c2cc(F)ccc21 | 95.5%
12 | c1ccc(Cn2cc(-c3nc4ccccc4s3)c3cccnc32)cc1 | 103%
13 | O=[N+]([O-])c1ccccc1/C=N\NC(=S)N/N=C/c1ccccc1[N+](=O)[O-] | 86.4%
14 | Cn1cc(C(=O)c2nc(-c3c[nH]c4ccc(Br)cc34)no2)c2cc(F)ccc21 | 99.3%
15 | COc1cccc(-c2nc(SCC(=O)Nc3ccc(C(=O)/C=C/c4ccc(OC)c(OC)c4)cc3)[nH]c(=O)c2C#N)c1 | 110%
16 | Cc1cc(N2CCN(C)CC2)nc(NC2CCCC(Nc3ccnc4cc(Cl)ccc34)C2)n1 (stereo not drawn) | 9.67% (active)
17 | COCCNc1ccc2c3c(cccc13)C(=O)N(CCN(C)C)C2=O | 30.5%
18 | FC(F)(F)c1[nH]ncc1-c1nc2ccc3n[nH]c(C#Cc4cccnc4)c3c2c2c1CCCC2 | 67.3%
19 | Cc1ccc(/C=C2\SC(=S)N(CC(=O)NCCCN3CCOCC3)C2=O)cc1 | 101%
20 | Cc1ncc(C(=O)Nc2ccc(CN3CCN(C)CC3)c(C(F)(F)F)c2)cc1C#Cc1cnc2cccnn12 | 13.8%
21 | CC(C)(C)CC(C)(C)c1ccc(OCCOCC[N+](C)(C)Cc2ccccc2)cc1 | 29.6%
22 | O=C1Nc2c(ccc(Cl)c2Cl)/C1=C\c1cc(C(F)(F)F)cc(C(F)(F)F)c1 | -28.8% (active)
23 | Cc1cc2c3ccccc3ccc2[n+]2ccccc12 | 81.1%
24 | COc1ccc(C2C(C#N)=C(N)Oc3n[nH]c(-c4cccs4)c32)cc1I (stereo not drawn) | 107%
25 | COc1ccc(-n2nc(C)c3c(Nc4ccc(NC(=O)Nc5cc(C(F)(F)F)ccc5F)cc4)ncnc32)cc1 | 25.1%
26 | CC1=CC(C)(C)Nc2ccc(Cc3ccc4c(c3)C(C)=CC(C)(C)N4)cc21 | 89.7%
27 | Clc1ccc2c(NCCNc3nc(N4CCCCC4)nc4ccccc34)ccnc2c1 | 25.4%
28 | Cc1ccc(C(SCC(N)C(=O)O)(c2ccccc2)c2ccc(C)cc2)cc1 (stereo not drawn) | 6.69% (active)
29 | CCN1CCN(c2nc(NCCNc3ccnc4cc(Cl)ccc34)c3ccccc3n2)CC1 | 53.7%

Row | SMILES | growth
30 | CCN(CC)S(=O)(=O)c1ccc(OC)c(NC(=O)c2[nH]c(C)c3c2CCCCC3=O)c1 | 54.1%
31 | CCCc1cc(=O)n2c(C(=O)Nc3cccc(C(=O)OCC)c3)c(C(=O)Nc3ccc(F)cc3)sc2n1 | 71.2% [30 µM]
32 | OC(COc1cccc2ccccc12)CN1CCN(c2ccccc2Cl)CC1 (stereo not drawn) | 85.3%
33 | Clc1ccc2nc3nc4ccc[nH]c4cc3c2c1 | 127%
34 | CN(C)C(=S)N=Nc1c(O)[nH]c2ccccc12 | 35.3%
35 | Cc1cn2c(/C=C3/C(=O)Nc4c3ccc3ccccc43)c(C(F)(F)F)nc2s1 | 43.4%
36 | COc1ccc(C(=S)N2CCN(c3cccc(Cl)c3)CC2)cc1 | 98.5%
37 | C#CCOc1ccc2ncnc(Nc3cccc(CNC(=O)CCl)c3)c2c1 | 65.9% [8.25 µM]
38 | O=c1c2c3c(sc2nc(N/N=C/c2cn(-c4ccccc4)nc2-c2ccc(Cl)cc2)n1Cc1ccccc1)CCCC3 | 121%
39 | O=C(CN1C(=O)/C(=C/c2ccc(Cl)cc2)SC1=S)NCCCN1CCOCC1 | 103%
40 | CN(C)c1ccc(NC(=O)c2ccc(/C=C/C(=O)c3ncc[nH]3)cc2)cc1 | 95.4%
41 | CN1CCN=C1c1ccc(NC(=O)c2ccc(C(=O)Nc3ccc(C4=NCCN4C)cc3)cc2)cc1 | 87.5%
42 | O=c1cc(CSc2nnc(SCc3cc(=O)oc4c3ccc3ccccc34)o2)c2ccc3ccccc3c2o1 | 99.7%
43 | Oc1ccccc1-c1nnc(CNc2ccc(Cl)cc2)o1 | 64%
44 | CCN(CC)c1ccc(/C=N\NC(=O)/C=C/C=C/c2ccc3c(c2)OCO3)c(O)c1 | 60.9%
45 | O=C(Cc1ccc(/C=C/C(=O)c2ncc[nH]2)cc1)Nc1ccc(F)cc1 | 49.1%
46 | CSc1ccc(-c2n[nH]nc2-c2cc3ccccc3s2)cc1 | 95.3%
47 | CC(C)(C)N1CCC1CN (stereo not drawn) | 107%
48 | Cc1cc(N2CCCCCC2)nc(NC2CCCC(Nc3ccnc4cc(Cl)ccc34)C2)n1 (stereo not drawn) | -24.8% (active)
